Test results as given in PubChem BioAssay AID504333 (National Center for Advancing Translational Sciences (NCATS), 2011).
Several values for one entry are separate records, joined by “and”; a condition that tells them apart may be missing. Equal values may be shown once. Hit rate of the full screen: of about 360,000 compounds, about 16,000 (4.4%) were called active. About 9% were inconclusive and are not listed. Calls come from the whole dose curve; as a rule, active = well fitted inhibition curve with a large enough effect; inconclusive = small, poorly fitted or top-dose-only effect; inactive = no such curve, though single readings can be large or run the other way. The entries come from a sample that favours actives as a whole. Where a call stands in place of a potency, no number is given.

The molecules below were run against Bromodomain adjacent to zinc finger domain protein 2B (Homo sapiens) (UniProt Q9UIF8) (assay: qHTS Assay for Inhibitors of BAZ2B). Settings: AlphaScreen BAZ2B-H3K14Ac peptide displacement; series mostly up to 114 µM.
Description: BAZ2B (bromodomain adjacent to zinc finger domain, 2B) belongs to a family of ubiquitously expressed bromodomain containing proteins, which biological function has not yet been elucidated. […] The interaction of BAZ2B with ISWI mediated by the BAZ1 motif has recently been described. […] The protocol is based on the AlphaScreen (PerkinElmer) displacement assay developed by NCGC [5], but uses the peptide ligand Biot-H3K14Ac, a high affinity binding partner for BAZ2B, in an AlphaScreen format. Although AlphaScreen has significant advantages with its utility in a variety of epigenetic target assays, the primary screening data provided in this deposition should be used with caution due to the prevalence of screening artifacts. The top compound concentration tested was 110uM in this assay, which increases number of actives and potential artifacts. An AlphaScreen counterscreen is highly recommended to be run against any putative actives to eliminate non-specific artifacts. Alternatively, one can use other AlphaScreen assays in PubChem to filter out promiscuous hits. Eberharter, A. et al. ACF1 improves the effectiveness of nucleosome mobilization by ISWI through PHD-histone contacts. The EMBO journal 23, 4029-4039. 2004. PMID: 15457208 [2] Jones, M.H. et al. A novel family of bromodomain genes. Genomics 63, 40-45. 2000. PMID: 10662543 [3] Yasgar, et al. Compound Management for Quantitative High-Throughput Screening. JALA. 2008 Apr;13(2):79-89. PMID: 18496600 [4] Inglese, et al. Quantitative high-throughput screening: a titration-based approach that efficiently identifies biological activities in large chemical libraries. Proc Natl Acad Sci. 1;103(31):11473-8. 2006. PMID: 16864780 [5] Quinn et al. A chemiluminescence-based method for identification of histone lysine methyltransferase inhibitors. Mol Biosyst 6(5): 782-8. 2010. PMID: 20567762 [6] Baell,Holloway. New substructure filters for removal of pan assay interference compounds (PAINS) from screening libraries and for their exclusion in bioassays. J Med Chem. 53(7):2719-40. 2010. PMID: 20131845 NIH Molecular Libraries Probe Production Network [MLPCN] NIH Chemical Genomics Center [NCGC] Structural Genomics Consortium (SGC) NIH Grant: 5U54 MH084681-02
To each well of a 1,536w plate, 2ul of BAZ2B protein (final 50nM) and 1ul biotinylated histone peptide acetylated at Lys14 [b-H3(5-23)K14Ac] (final 50nM) were added in 1x PBS buffer, pH 7.4, containing 0.01% Tween-20, using a nanoliter dispenser. Formation of a protein-peptide complex proceeded at room temperature for 30 min. A Kalypsys pin-tool was employed to transfer 23 nL of library compound solution in DMSO to each well. Following a 30 min incubation of the protein-peptide complex with compounds at room temperature, a mixture of 40 ug/mL each streptavidin-coated donor and nickel chelate acceptor AlphaScreen beads (final 10 ug/mL) were added in a 1ul dispense for a final volume of 4ul. A brief centrifugation followed (1000rpm, 1 min) and were then incubated protected from the light for 20 min at room temperature. Plates were read on an EnVision multilabel plate reader using the 1,536 plate HTS AlphaScreen aperture (excitation time 80 ms, measurement time 240 ms).
Note: nearly all actives have a fitted effect of over 60% in size.
Potency is the fitted concentration of half-maximal effect.

Sequence of Bromodomain adjacent to zinc finger domain protein 2B (Homo sapiens) (Q9UIF8 whole entry, looked up, the tested form may be a part): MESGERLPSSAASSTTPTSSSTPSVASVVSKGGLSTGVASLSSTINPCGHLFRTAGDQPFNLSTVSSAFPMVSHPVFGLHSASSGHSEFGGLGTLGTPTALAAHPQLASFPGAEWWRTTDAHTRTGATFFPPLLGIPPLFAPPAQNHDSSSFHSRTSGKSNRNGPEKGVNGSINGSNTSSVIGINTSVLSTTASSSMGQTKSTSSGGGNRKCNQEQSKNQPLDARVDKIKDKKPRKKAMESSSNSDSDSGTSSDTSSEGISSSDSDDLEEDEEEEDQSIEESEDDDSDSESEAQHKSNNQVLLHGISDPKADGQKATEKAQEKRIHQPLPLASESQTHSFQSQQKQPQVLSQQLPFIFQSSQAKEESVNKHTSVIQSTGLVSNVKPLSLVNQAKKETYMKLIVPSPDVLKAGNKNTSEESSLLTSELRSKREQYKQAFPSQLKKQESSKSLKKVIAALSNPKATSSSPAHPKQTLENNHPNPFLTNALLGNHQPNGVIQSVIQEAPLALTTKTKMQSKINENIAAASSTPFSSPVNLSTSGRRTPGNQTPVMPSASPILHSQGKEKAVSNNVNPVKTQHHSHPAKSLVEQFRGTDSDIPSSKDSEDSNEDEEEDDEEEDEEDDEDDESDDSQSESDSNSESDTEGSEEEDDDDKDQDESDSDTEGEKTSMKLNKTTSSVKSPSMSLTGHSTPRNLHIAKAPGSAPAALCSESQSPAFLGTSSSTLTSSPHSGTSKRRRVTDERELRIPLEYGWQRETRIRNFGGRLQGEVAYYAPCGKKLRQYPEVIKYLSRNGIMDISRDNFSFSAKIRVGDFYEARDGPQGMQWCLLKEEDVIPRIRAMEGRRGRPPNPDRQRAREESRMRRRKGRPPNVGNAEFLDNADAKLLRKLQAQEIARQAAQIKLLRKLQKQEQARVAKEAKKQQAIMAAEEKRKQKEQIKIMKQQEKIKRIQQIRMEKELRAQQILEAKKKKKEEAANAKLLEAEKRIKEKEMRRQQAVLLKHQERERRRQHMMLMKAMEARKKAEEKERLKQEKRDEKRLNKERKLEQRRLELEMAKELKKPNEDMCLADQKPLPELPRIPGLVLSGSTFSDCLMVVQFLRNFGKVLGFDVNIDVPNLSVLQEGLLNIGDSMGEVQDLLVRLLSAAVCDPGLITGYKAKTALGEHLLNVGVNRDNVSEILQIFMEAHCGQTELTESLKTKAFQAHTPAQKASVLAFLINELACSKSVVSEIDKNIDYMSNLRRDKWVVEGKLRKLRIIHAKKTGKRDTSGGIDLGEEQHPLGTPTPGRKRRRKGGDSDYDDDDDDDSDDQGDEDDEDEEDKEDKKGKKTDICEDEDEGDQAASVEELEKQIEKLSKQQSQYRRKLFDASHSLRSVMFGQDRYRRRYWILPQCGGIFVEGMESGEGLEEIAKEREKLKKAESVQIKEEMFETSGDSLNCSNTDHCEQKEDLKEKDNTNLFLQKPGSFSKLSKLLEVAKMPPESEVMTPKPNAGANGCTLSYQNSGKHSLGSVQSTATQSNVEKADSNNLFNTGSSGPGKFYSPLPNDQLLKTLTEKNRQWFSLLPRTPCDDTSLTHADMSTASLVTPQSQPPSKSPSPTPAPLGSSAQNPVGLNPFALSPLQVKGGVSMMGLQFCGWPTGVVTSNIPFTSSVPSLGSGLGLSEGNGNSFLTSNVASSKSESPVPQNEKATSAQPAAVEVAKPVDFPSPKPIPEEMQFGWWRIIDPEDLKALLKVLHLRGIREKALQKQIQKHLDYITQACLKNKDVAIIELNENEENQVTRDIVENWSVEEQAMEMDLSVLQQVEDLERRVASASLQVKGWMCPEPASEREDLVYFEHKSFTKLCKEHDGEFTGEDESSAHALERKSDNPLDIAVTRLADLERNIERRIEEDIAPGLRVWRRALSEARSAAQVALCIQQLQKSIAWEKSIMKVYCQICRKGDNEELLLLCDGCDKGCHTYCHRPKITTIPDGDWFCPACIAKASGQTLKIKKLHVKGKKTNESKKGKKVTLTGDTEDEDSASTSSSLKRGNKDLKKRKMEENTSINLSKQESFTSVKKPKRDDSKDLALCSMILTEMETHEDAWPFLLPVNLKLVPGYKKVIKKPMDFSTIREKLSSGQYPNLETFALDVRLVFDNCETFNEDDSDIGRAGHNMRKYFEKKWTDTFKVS

| Structure (SMILES) | Potency |
| --- | --- |
| Cc1cc(CO)nn1-c1ccc([N+](=O)[O-])cc1 | inactive |
| O=c1[nH]c(=S)[nH]c2[nH]c(=S)[nH]c12 | 28.2 µM (active) and 22.4 µM (active) |
| CCOC(=O)C1=C(c2ccc(OC)cc2)C(=O)c2ccccc2C1=O | 20 µM (active) |
| O=C(Cc1ccc(S(=O)(=O)N2CCCC2)s1)NC1CCCCCC1 | 50.1 µM (active) |
| CCN(C(=O)CN1C(=O)/C(=C/c2ccc(F)cc2)SC1=S)C1CCS(=O)(=O)C1 (stereo not drawn) | inactive |
| CN1/C(=C\C=C2\N=C(c3ccc(F)cc3)OC2=O)C(C)(C)c2ccccc21 | 50.1 µM (active) |
| O=[N+]([O-])c1c(NCCO)cc(Sc2nc3ccccc3s2)c2nonc12 | inactive |
| O=C(Nc1cc(C(F)(F)F)ccc1Cl)c1nc2ccccc2nc1N1CCCCC1 | inactive |
| C=CC[n+]1c(-c2ccc(C)cc2)csc1NNC(=O)Nc1ccccc1 | 31.6 µM (active) |
| Cc1nc2ccc(S(=O)(=O)N(CC(=O)Nc3ccc(F)cc3)Cc3ccccc3)cc2s1 | inactive |
| COc1ccc(C(=O)NNc2cc(C)nc(NNC(=O)c3ccc(OC)cc3)n2)cc1 | inactive |
| CCOC(=O)c1ccc(NC(=O)CC2C(=O)N(c3ccccc3)C(=O)N2Cc2cccs2)cc1 (stereo not drawn) | inactive |
| COC(=O)c1sccc1S(=O)(=O)N(CC(=O)Nc1ccc(C)c(F)c1)c1ccc(C)c(C)c1 | inactive |
| COc1ccc(OC)c(CCNC(=O)c2nn(C)c3c2CS(=O)(=O)c2ccccc2-3)c1 | inactive |
| CC1=CC(C)(C)N(C(=O)CSc2nnc(-c3ccccc3)o2)c2ccc(C)cc21 | inactive |
| O=[N+]([O-])c1cccc(/C=N/Nc2ncc(Br)cn2)c1 | inactive |
| Cc1ccc(NC(=O)CSc2nc3c([nH]c4ccccc43)c(=O)n2-c2ccccc2)c(C)c1 | inactive |
| Cc1nn(-c2ccccc2)c(-n2cccc2)c1C(=O)O | inactive |
| Cc1cc(C(=O)COC(=O)CNC(=O)c2ccc(F)cc2)c(C)n1Cc1ccco1 | 50.1 µM (active) |
| CC1CCCCN1S(=O)(=O)c1ccc(F)c(C(=O)Nc2ccccc2C(F)(F)F)c1 (stereo not drawn) | inactive |
| Cc1cc(/C=C2\SC(=O)N(C)C2=O)c(C)n1-c1cccc(C(=O)O)c1 | 79.4 µM (active) |
| Cc1csc2nc(COC(=O)c3ccccc3NC(=O)c3ccccc3Cl)cc(=O)n12 | inactive |
| Cc1cc(C)c2oc(C(=O)Nc3c(C(=O)Nc4ccccc4)oc4ccccc34)cc(=O)c2c1 | inactive |
| Cc1ccc2c(Cl)c(C(=O)Nc3nn[nH]n3)sc2c1 | 50.1 µM (active) |
| Cc1ccc2ncc(C(=O)Nc3ccc(OC(F)(F)F)cc3)c(=O)n2c1 | inactive |

| Structure (SMILES) | Potency |
| --- | --- |
| Cc1cccc(C)c1OCC(=O)NC(Cc1c[nH]c2ccccc12)C(=O)O (stereo not drawn) | inactive |
| COc1ccc(N2C(=O)C(Cc3ccccc3)NC2=S)cc1 (stereo not drawn) | inactive |
| Cc1ccc(CCNC(=O)c2ccc(CNS(=O)(=O)c3ccc(C)cc3)cc2)cc1 | inactive |
| Cc1ccc(C)c(N2CCN(C(=O)CN3C(=O)COc4ccc(S(=O)(=O)N5CCCCCC5)cc43)CC2)c1 | inactive |
| COc1cc(/C=C(\C#N)c2nc3c(s2)CC(C)CC3)ccc1O (stereo not drawn) | 50.1 µM (active) |
| C#CCOc1ccc(C2CC(=O)Nc3c2c(C)nn3-c2nc(C)cc(C)n2)cc1 (stereo not drawn) | inactive |
| COc1ccc(Cn2ccnc2SCC(=O)NCc2ccco2)cc1 | inactive |
| CCOc1ccc(/C=C2\SC(=S)N(NC(=O)c3ccncc3)C2=O)cc1OC | inactive |
| Fc1ccc(-n2ncc3c(Nc4ccc(Oc5ccccc5)cc4)ncnc32)cc1 | inactive |
| COc1cc(Cl)c(C)cc1NC(=O)CCc1nc2cccnc2n1Cc1cccs1 | inactive |
| COc1ccc(NC(=O)CSC2=Nc3ccccc3C3=NC(CC(=O)NCc4ccccc4OC)C(=O)N23)cc1Cl (stereo not drawn) | inactive |
| CCc1ccccc1N(C)C(=O)C1CCCN(c2ncnc3onc(-c4ccc(F)cc4)c23)C1 (stereo not drawn) | inactive |
| O=C(O)c1cscn1 | 20 µM (active) |
| O=C(COC(=O)c1ccccc1SCC(=O)N1CCCC1)Nc1ccccc1OC(F)F | inactive |
| O=C(O)c1ccccc1NC(=O)c1ccccc1-c1ccccc1C(=O)O | inactive |
| COc1ccc(OC)c(NC(=O)C2CCCN(S(=O)(=O)c3ccc4c(c3)CCCC(=O)N4)C2)c1 (stereo not drawn) | inactive |
| O=S(=O)(c1ccccc1)c1nc(-c2ccccc2)oc1NCCCN1CCOCC1 | inactive |
| COC(=O)CN1C(=O)CSc2ccc(S(=O)(=O)Nc3cc(C)ccc3C)cc21 | inactive |
| COc1ccccc1N1CCN(C(=O)c2c(-c3c(Cl)cccc3Cl)noc2C)CC1 | inactive |
| CC(C)CC(=O)N1CCN(Cc2cccc(Cl)c2)CC1 | inactive |
| C/C(=N\NC(N)=S)c1ccncc1 | 50.1 µM (active) |
| CNc1ccc(-c2nc(-c3ccco3)no2)cc1[N+](=O)[O-] | inactive |
| CC(C)c1ccc(S(=O)(=O)Nc2ccc(O)c(Sc3nc4ccccc4s3)c2)cc1 | 25.1 µM (active) |
| C/C=C/c1ccc(OCCCCN2CCC(C)CC2)c(OC)c1 | 35.5 µM (active) |
| O=C1c2ccccc2C(=O)C1c1ccccc1F | inactive |

| Structure (SMILES) | Potency |
| --- | --- |
| CCc1cccc(NC(=O)CN(c2ccc(C)c(C)c2)S(=O)(=O)c2ccsc2C(=O)OC)c1 | inactive |
| CCOC(=O)N1CCN(C(=O)C(C)NC(=O)c2ccco2)CC1 (stereo not drawn) | inactive |
| O=C(CCn1c(=O)c2sccc2n(Cc2ccc(F)cc2)c1=O)NCc1ccc2c(c1)OCO2 | inactive |
| COc1ccc(-c2nc3sc(CCNS(=O)(=O)c4ccc(F)c(C)c4)c(C)n3n2)cc1 | inactive |
| Cc1ccc(Oc2ccc(N)cc2)cc1 | 31.6 µM (active) |
| COc1ccccc1CNC(=O)CCCn1c(=O)c2ccccc2n(CC(=O)Nc2ccc(C)cc2Cl)c1=O | inactive |
| Cc1nn(Cc2ccc(F)cc2)c(C)c1NC(=O)c1cc(CC(C)C)on1 | inactive |
| COc1cccc(-c2n[nH]c3c2C(c2cccc(O)c2)N(C)C3=O)c1 (stereo not drawn) | inactive |
| CC(C)(C)OC(=O)N1CCC(NC(=O)c2[nH]cnc2C(=O)N[C@@H](Cc2ccccc2)C(=O)OCc2ccccc2)CC1 | inactive |
| Cc1c(Cl)cnc(NC(=O)COC(=O)c2ccc(S(=O)(=O)NCc3ccco3)cc2)c1Cl | 50.1 µM (active) |
| Cc1ccccc1NC(=O)NCc1ccco1 | inactive |
| O=C(c1ccc(CS(=O)(=O)c2ccccc2)o1)N1CCN(c2ccccc2)CC1 | 56.2 µM (active) |
| CN(c1ccccc1)c1ccc(/C=c2\s/c(=C(/C#N)C(=O)C(C)(C)C)n(Cc3ccco3)c2=O)cc1 | inactive |
| O=C(NCCCNCc1ccccc1)c1ccc(/C=N/O)nc1 | 50.1 µM (active) |
| O=C(CCS(=O)(=O)c1ccccc1)N(Cc1cccnc1)c1nc2c(F)cccc2s1 | inactive |
| CCOC(=O)Cc1csc(NC(=O)CSc2ccc(Br)cc2)n1 | inactive |
| O=C(Cn1c(=O)n(-c2ccc(F)cc2)c(=O)c2sc3ccccc3c21)NC1CCCC1 | inactive |
| CC(C)c1ccc2oc(-c3cc(NC(=O)c4cccs4)ccc3Cl)nc2c1 | inactive |
| O=C(NCC(c1cccnc1)N1CCc2ccccc21)c1cccc(C(F)(F)F)c1 (stereo not drawn) | inactive |
| Cc1ccc(C(=O)N2CCc3cc(CNC(=O)c4ccc(Br)cc4)ccc32)cc1 | inactive |
| CCCCN(CC)CCCNC(=O)Cn1ncc2c([nH]c3ccc(C)cc32)c1=O | inactive |
| Cc1[nH]c2ccc(C(=O)N3CCN(C)CC3)cc2c1C | inactive |
| CCCCC(=O)OC1=CN(Cc2ccccc2)S(=O)(=O)c2ccccc21 | inactive |
| COc1ccc(-c2nnc(SCC(=O)Nc3ccc(C(C)C)cc3)nc2-c2ccc(OC)c(OC)c2)cc1OC | inactive |
| C=CCn1c2ccccc2c2nnc(SCc3[nH]c(=O)[nH]c3C(=O)CCCCC(=O)OCC)nc21 | 79.4 µM (active) |

| Structure (SMILES) | Potency |
| --- | --- |
| COc1ccc(-c2nc(S(=O)(=O)c3ccccc3)c(N3CCCCC3)o2)cc1 | inactive |
| O=C(CSCc1cnn(-c2ccccc2)c1-n1cccc1)NCc1ccccc1Br | inactive |
| O=C(c1ccco1)N1CCN=C1SCc1cccc(Cl)c1 | inactive |
| Cc1ccc(CN2COc3cc(C)c4c(oc(=O)c5ccccc54)c3C2)cc1 | inactive |
| Cc1ccc(S(=O)(=O)c2cn(Cc3ccccc3)c3cc(N4CCCC4)c(F)cc3c2=O)c(C)c1 | inactive |
| COc1ccc(OCC(O)CNC(=O)Nc2ccc(Cl)cc2)cc1 (stereo not drawn) | inactive |
| FC(F)(F)c1cc(Nc2nc3ccccc3c3nncn23)ccc1Cl | inactive |
| CC1CCN(S(=O)(=O)c2ccc3c(c2)N(CC(=O)NCCc2ccccc2)C(=O)CO3)CC1 | inactive |
| O=S(=O)(c1ccc(C2CCCCC2)cc1)N1CCN(c2ccc(Cl)c(Cl)c2)CC1 | inactive |
| CC(C)c1ccc(Cn2c(COc3ccccc3)nc3ccccc32)cc1 | inactive |
| COc1ccc(C(=O)COC(=O)c2ccc([N+](=O)[O-])s2)cc1OC | inactive |
| O=C(C1CC1)N1CCN=C1SCc1ccc(Cl)cc1 | inactive |
| O=C(C1=C(O)C(=O)N(Cc2ccccc2)C1c1ccco1)c1ccco1 (stereo not drawn) | inactive |
| O=c1ccc2c(-c3ccccc3S(=O)(=O)O)c3ccc(O)c(O)c3oc-2c1O | 1 µM (active) |
| CCSc1nnc(NC(=O)c2cc(=O)c3cc(C)c(C)cc3o2)s1 | inactive |
| COc1ccc(-c2nc3sc(CCNC(=O)C(C)(C)C)c(C)n3n2)cc1 | inactive |
| COC(=O)c1ccccc1NC(=O)Cn1c(=O)cc(C)c2c(C)nn(-c3cccc(Cl)c3C)c21 | inactive |
| CC1Cc2cc(S(=O)(=O)CCC(=O)Nc3ccc(F)c(Cl)c3)ccc2N1C(=O)C1CC1 (stereo not drawn) | inactive |
| Cc1cccc(C2C3=C(CCCC3=O)N=C3c4ccccc4C(=O)C32)c1 (stereo not drawn) | inactive |
| COc1ccc(C(=O)NCC(c2ccc(N(C)C)cc2)N2CCc3ccccc32)c(OC)c1 (stereo not drawn) | inactive |
| CCN(CC)S(=O)(=O)c1ccc2c(c1)N(CC(=O)NCc1ccccc1)C(=O)CS2 | inactive |
| C/C=C/c1ccc(OCCOc2ccc(C=O)cc2OC)c(OC)c1 | inactive |
| Cc1ccc(-c2cn3c(n2)sc2cc(C(=O)NCCCc4ccccc4)ccc23)cc1 | inactive |
